# Test results: the supplement of paper PMC8728848
# Only a selection was taken, and the strongest signals are over-represented in it overall.
# B1: DC-ASGPR-short (Homo sapiens) (protein)
# chain: MTRTYENFQYLENKVKVQGFKNGPLPLQSLLQRLRSGPCHLLLSLGLGLLLLVIICVVGFQNSKFQRDLVTLRTDFSNFTSNTVAEIQALTSQGSSLEETIASLKAEVEGFKQERQAVHSEMLLRVQQLVQDLKKLTCQVATLNNNASTEGTCCPVNWVEHQDSCYWFSHSGMSWAEAEKYCQLKNAHLVVINSREEQNFVQKYLGSAYTWMGLSDPEGAWKWVDGTDYATGFQNWKPGQPDDWQGHGLGGGEDCAHFHPDGRWNDDVCQRPYHWVCEAGLGQTSQESH
# How the values were obtained:
# Test in all cases: glycan array binding signal (z-score within array); higher = stronger binding
# Conditions in all cases: glycan notation: IUPAC condensed, linker removed
# [1] = target: Fuc(a1-2)Gal(b1-4)GlcNAc(b1-6)GalNAc
# Outline: (§1)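 Glycan array data were curated from 3228 arrays in the Consortium for Functional Glycomics database and kept only where the protein sequence was available. Glycan names were converted to IUPAC-condensed notation, and columns mapping to the same glycan were averaged. The binding signal is a within-array Z-score, averaged across arrays of the same protein sequence at different concentrations or buffers and across linkers. Negative Z-scores can be read as non-binding.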
# [2] = target: Fuc(a1-2)Gal(b1-4)[Fuc(a1-3)]GlcNAc(b1-2)[Fuc(a1-2)Gal(b1-4)[Fuc(a1-3)]GlcNAc(b1-4)]Man(a1-3)[Fuc(a1-2)Gal(b1-4)[Fuc(a1-3)]GlcNAc(b1-2)Man(a1-6)]Man(b1-4)GlcNAc(b1-4)GlcNAc
# Outline: as §1
# [3] = target: Fuc(a1-2)[Gal(a1-3)]Gal(b1-4)GlcNAc(b1-3)[Fuc(a1-2)[Gal(a1-3)]Gal(b1-4)GlcNAc(b1-6)]GalNAc
# Outline: as §1
# [4] = target: Fuc(a1-2)[Gal(a1-4)]Gal(b1-4)GlcNAc
# Outline: as §1
# [5] = target: Fuc(a1-2)[GalNAc(a1-3)]Gal
# Outline: as §1
# [6] = target: Fuc(a1-2)[GalNAc(a1-3)]Gal(b1-3)GalNAc(a1-3)[Fuc(a1-2)]Gal(b1-4)GlcNAc
# Outline: as §1
# [7] = target: Fuc(a1-2)[GalNAc(a1-3)]Gal(b1-4)GlcNAc(b1-3)Gal(b1-4)GlcNAc
# Outline: as §1
# [8] = target: Fuc(a1-2)[GalNAc(a1-4)]Gal(b1-4)GlcNAc
# Outline: as §1
# [9] = target: Fuc(a1-2)[GalNAc(b1-3)]Gal
# Outline: as §1
# [10] = target: Fuc(a1-3)[Gal(b1-4)]GlcNAc
# Outline: as §1
# [11] = target: Fuc(a1-3)[Gal(b1-4)]GlcNAc(b1-3)Gal(b1-3)[Fuc(a1-4)]GlcNAc
# Outline: as §1
# [12] = target: Fuc(a1-3)[GalNAc(b1-4)]GlcNAc
# Outline: as §1
# Gal(b1-3)GalNAc(b1-3)Gal = target: Gal(b1-3)GalNAc(b1-3)Gal
# Outline: as §1
# [13] = target: Gal(b1-3)[Fuc(a1-4)]GlcNAc
# Outline: as §1
# [14] = target: Gal(b1-3)[Fuc(a1-4)]GlcNAc(b1-2)Man
# Outline: as §1
# [15] = target: Gal(b1-4)GlcNAc(b1-2)[Gal(b1-4)GlcNAc(b1-6)]Man(a1-6)[GlcNAc(b1-4)][Gal(b1-4)GlcNAc(b1-2)Man(a1-3)]Man(b1-4)GlcNAc(b1-4)GlcNAc
# Outline: as §1
# [16] = target: Gal(b1-4)GlcNAc(b1-3)Gal(b1-4)GlcNAc(b1-2)Man(a1-3)[Gal(b1-4)GlcNAc(b1-3)Gal(b1-4)GlcNAc(b1-2)Man(a1-6)]Man(b1-4)GlcNAc(b1-4)GlcNAc
# Outline: as §1
# [17] = target: Gal(b1-4)GlcNAc(b1-3)Gal(b1-4)GlcNAc(b1-3)Gal(b1-4)GlcNAc(b1-2)Man(a1-3)[Gal(b1-4)GlcNAc(b1-3)Gal(b1-4)GlcNAc(b1-3)Gal(b1-4)GlcNAc(b1-2)Man(a1-6)]Man(b1-4)GlcNAc(b1-4)GlcNAc
# Outline: as §1
# [18] = target: Gal(b1-4)GlcNAc(b1-3)Gal(b1-4)GlcNAc(b1-3)Gal(b1-4)GlcNAc(b1-2)[Gal(b1-4)GlcNAc(b1-3)Gal(b1-4)GlcNAc(b1-3)Gal(b1-4)GlcNAc(b1-6)]Man(a1-6)[Gal(b1-4)GlcNAc(b1-3)Gal(b1-4)GlcNAc(b1-3)Gal(b1-4)GlcNAc(b1-2)Man(a1-3)]Man(b1-4)GlcNAc(b1-4)[Fuc(a1-6)]GlcNAc
# Outline: as §1
# [19] = target: Gal(b1-4)GlcNAc(b1-6)GalNAc
# Outline: as §1
# Gal3S(b1-4)GlcNAc = target: Gal3S(b1-4)GlcNAc
# Outline: as §1
# [20] = target: GalNAc(b1-3)Gal(a1-4)Gal(b1-4)GlcNAc
# Outline: as §1
# GalNAc(b1-4)GlcNAc = target: GalNAc(b1-4)GlcNAc
# Outline: as §1
# [21] = target: GalNAc(b1-4)GlcNAc(b1-3)GalNAc(b1-4)GlcNAc
# Outline: as §1
# GalNAc(b1-4)GlcNAc6S = target: GalNAc(b1-4)GlcNAc6S
# Outline: as §1
# [22] = target: GalNAc3S(b1-4)[Fuc(a1-3)]GlcNAc
# Outline: as §1
# GlcA(b1-3)GlcNAc = target: GlcA(b1-3)GlcNAc
# Outline: as §1
# [23] = target: GlcNAc(a1-4)Gal(b1-4)GlcNAc
# Outline: as §1
# [24] = target: GlcNAc(a1-4)Gal(b1-4)GlcNAc(b1-3)Gal(b1-4)[Fuc(a1-3)]GlcNAc(b1-3)Gal(b1-4)[Fuc(a1-3)]GlcNAc
# Outline: as §1
# [25] = target: GlcNAc(b1-3)Gal(b1-4)GlcNAc(b1-3)[GlcNAc(b1-3)Gal(b1-4)GlcNAc(b1-3)]GalNAc
# Outline: as §1
binder,measurement,setting,value
B1,glycan array binding signal (z-score),[1],4.65
same,glycan array binding signal (z-score),[2],-0.192
same,glycan array binding signal (z-score),[3],-0.17
same,glycan array binding signal (z-score),[4],-0.263
same,glycan array binding signal (z-score),[5],0.967
same,glycan array binding signal (z-score),[6],1.27
same,glycan array binding signal (z-score),[7],0.335
same,glycan array binding signal (z-score),[8],3.1
same,glycan array binding signal (z-score),[9],4.03
same,glycan array binding signal (z-score),[10],-0.28
same,glycan array binding signal (z-score),[11],-0.284
same,glycan array binding signal (z-score),[12],3.04
same,glycan array binding signal (z-score),Gal(b1-3)GalNAc(b1-3)Gal,-0.217
same,glycan array binding signal (z-score),[13],-0.264
same,glycan array binding signal (z-score),[14],-0.106
same,glycan array binding signal (z-score),[15],-0.282
same,glycan array binding signal (z-score),[16],-0.244
same,glycan array binding signal (z-score),[17],-0.221
same,glycan array binding signal (z-score),[18],-0.198
same,glycan array binding signal (z-score),[19],3.52
same,glycan array binding signal (z-score),Gal3S(b1-4)GlcNAc,-0.271
same,glycan array binding signal (z-score),[20],6.36
same,glycan array binding signal (z-score),GalNAc(b1-4)GlcNAc,4.38
same,glycan array binding signal (z-score),[21],4.52
same,glycan array binding signal (z-score),GalNAc(b1-4)GlcNAc6S,4.1
same,glycan array binding signal (z-score),[22],-0.256
same,glycan array binding signal (z-score),GlcA(b1-3)GlcNAc,-0.28
same,glycan array binding signal (z-score),[23],-0.273
same,glycan array binding signal (z-score),[24],-0.266
same,glycan array binding signal (z-score),[25],-0.295
